{
  "source": "paper PMC7862700",
  "about": "“An all-to-all approach to the identification of sequence-specific readers for epigenetic DNA modifications on cytosine”",
  "assay_in_all_cases": "DAPPL (digital affinity profiling via proximity ligation, sequencing); 10 mM Tris-HCl pH 7.5, 50 mM NaCl, 1 mM DTT, 4% glycerol, room temperature, 30 min; GST-TFs on glutathione beads, 16-mer random dsDNA library, 0.1% formaldehyde crosslink after washing; high values mean tight binding",
  "settings_in_all_cases": "protein: recombinant; tags: N-terminal GST; dsDNA, one strand shown",
  "key": {"FLI1": {"biological_target": "T1, FLI1 (Homo sapiens, UniProt Q01543 1-452)", "T1 sequence": "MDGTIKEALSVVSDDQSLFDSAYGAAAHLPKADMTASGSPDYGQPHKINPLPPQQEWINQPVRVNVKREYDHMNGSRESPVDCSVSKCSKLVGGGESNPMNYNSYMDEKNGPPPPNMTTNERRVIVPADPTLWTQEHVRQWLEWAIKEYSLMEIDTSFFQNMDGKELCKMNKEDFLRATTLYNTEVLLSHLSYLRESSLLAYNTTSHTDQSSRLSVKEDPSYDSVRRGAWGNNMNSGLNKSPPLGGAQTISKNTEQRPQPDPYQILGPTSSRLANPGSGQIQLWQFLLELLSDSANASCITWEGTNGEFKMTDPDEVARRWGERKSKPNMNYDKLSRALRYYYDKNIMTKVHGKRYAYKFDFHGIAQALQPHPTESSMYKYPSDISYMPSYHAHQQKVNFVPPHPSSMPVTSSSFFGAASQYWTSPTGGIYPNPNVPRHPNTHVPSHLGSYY", "method_in_brief": "(§1)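 Binding signal is defined as a hexamer's read frequency for one factor over its frequency for the tag-only sample. To obtain reads, GST-fused human transcription factors were expressed in yeast, captured on glutathione beads, barcoded with DNA and pooled with that sample. Pools met 200 nmole of a 16-mer random double-stranded DNA library in Tris/NaCl/DTT/glycerol buffer for 30 min at room temperature before washing, 0.1% formaldehyde crosslinking, proximity ligation (BsaI/T4 ligase, 1 h, 37 °C), PCR and Illumina NextSeq500 sequencing.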"}, "ETV1": {"biological_target": "ETV1 (Homo sapiens, UniProt P50549 1-477)", "sequence (P50549 whole entry)": "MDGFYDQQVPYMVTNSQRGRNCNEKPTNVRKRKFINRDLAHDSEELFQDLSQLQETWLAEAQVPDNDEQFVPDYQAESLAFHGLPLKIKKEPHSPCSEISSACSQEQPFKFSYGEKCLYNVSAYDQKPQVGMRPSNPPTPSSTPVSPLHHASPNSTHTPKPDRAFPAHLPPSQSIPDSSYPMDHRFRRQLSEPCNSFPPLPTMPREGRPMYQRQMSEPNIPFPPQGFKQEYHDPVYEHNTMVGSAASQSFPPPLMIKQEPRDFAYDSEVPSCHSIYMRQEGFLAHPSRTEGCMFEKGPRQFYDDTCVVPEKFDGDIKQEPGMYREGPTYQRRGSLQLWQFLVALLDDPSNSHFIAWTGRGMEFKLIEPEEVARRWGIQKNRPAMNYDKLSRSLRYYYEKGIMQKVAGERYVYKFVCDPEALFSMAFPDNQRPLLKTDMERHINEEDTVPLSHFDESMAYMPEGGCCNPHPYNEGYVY", "method_in_brief": "as §1"}, "ERF": {"biological_target": "T2, ERF (Homo sapiens, UniProt P50548 1-548)", "T2 sequence": "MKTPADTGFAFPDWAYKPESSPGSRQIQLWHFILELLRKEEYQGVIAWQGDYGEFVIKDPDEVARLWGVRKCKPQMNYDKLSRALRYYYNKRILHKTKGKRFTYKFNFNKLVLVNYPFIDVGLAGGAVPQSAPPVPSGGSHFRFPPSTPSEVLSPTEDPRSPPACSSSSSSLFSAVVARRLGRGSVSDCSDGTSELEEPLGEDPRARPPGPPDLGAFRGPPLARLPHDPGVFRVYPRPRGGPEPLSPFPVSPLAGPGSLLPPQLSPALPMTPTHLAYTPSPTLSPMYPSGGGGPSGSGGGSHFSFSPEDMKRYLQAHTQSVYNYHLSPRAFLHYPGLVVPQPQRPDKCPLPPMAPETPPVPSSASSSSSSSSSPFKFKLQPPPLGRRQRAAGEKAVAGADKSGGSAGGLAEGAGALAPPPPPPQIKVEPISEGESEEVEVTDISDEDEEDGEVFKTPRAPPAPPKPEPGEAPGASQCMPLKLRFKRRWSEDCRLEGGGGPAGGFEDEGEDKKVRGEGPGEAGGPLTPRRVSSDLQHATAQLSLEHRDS", "method_in_brief": "as §1"}, "ETV7": {"biological_target": "T3, ETV7 (Homo sapiens, UniProt Q9Y603 1-341)", "T3 sequence": "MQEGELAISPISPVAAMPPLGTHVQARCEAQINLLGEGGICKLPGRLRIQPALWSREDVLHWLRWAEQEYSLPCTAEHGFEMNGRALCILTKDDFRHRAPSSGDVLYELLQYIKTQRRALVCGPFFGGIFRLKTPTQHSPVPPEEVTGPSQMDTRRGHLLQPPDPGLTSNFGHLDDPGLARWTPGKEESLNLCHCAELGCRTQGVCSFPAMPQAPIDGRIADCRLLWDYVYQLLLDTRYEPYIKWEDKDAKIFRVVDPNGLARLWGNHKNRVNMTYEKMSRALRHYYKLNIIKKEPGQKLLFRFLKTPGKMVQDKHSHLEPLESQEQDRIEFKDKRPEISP", "method_in_brief": "as §1"}, "ELK1": {"biological_target": "T4, ELK1 (Homo sapiens, UniProt P19419 1-428)", "T4 sequence": "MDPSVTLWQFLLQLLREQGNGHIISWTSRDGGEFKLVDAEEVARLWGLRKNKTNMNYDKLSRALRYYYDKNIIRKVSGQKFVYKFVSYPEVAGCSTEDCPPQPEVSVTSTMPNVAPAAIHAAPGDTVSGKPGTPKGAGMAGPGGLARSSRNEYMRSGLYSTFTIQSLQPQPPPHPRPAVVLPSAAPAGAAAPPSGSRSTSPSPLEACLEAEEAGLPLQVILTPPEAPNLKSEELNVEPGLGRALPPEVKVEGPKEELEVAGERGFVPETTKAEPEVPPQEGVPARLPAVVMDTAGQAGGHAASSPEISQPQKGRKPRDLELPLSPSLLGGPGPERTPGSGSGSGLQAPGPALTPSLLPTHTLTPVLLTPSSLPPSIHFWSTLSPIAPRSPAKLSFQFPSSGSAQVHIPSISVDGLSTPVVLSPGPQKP", "method_in_brief": "as §1"}, "ERG": {"biological_target": "T5, ERG (Homo sapiens, UniProt P11308 1-479)", "T5 sequence": "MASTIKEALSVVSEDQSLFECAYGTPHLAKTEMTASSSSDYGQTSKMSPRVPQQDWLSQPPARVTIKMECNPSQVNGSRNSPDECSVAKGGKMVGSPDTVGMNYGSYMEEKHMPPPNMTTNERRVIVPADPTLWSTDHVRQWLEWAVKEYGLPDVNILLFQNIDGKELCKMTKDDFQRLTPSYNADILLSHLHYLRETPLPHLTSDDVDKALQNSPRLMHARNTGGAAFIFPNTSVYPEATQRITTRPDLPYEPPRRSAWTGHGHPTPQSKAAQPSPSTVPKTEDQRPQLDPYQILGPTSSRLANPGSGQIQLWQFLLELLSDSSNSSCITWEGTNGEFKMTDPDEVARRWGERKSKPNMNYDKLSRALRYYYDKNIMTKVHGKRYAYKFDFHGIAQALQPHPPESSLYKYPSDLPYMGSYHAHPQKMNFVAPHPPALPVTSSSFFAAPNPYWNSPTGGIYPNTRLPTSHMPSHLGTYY", "method_in_brief": "as §1"}, "ELF1": {"biological_target": "ELF1 (Homo sapiens, UniProt P32519 1-619)", "sequence (P32519 whole entry)": "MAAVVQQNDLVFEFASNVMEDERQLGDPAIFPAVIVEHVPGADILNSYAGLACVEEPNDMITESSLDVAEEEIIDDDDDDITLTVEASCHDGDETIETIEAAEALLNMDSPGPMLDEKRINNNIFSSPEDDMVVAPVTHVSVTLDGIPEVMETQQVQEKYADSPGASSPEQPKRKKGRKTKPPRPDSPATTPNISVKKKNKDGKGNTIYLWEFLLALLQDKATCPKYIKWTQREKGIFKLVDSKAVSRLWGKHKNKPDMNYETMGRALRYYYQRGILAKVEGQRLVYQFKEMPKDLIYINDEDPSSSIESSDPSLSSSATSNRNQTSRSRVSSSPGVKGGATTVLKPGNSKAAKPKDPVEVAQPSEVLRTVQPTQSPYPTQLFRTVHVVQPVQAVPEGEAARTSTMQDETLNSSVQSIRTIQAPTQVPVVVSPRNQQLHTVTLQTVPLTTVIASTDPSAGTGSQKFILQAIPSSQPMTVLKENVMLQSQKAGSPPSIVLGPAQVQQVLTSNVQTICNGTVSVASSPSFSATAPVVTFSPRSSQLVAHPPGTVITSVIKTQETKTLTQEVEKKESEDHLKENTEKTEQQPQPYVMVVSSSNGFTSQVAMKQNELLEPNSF", "method_in_brief": "as §1"}, "EHF": {"biological_target": "T6, EHF (Homo sapiens, UniProt Q9NZC4 1-300)", "T6 sequence": "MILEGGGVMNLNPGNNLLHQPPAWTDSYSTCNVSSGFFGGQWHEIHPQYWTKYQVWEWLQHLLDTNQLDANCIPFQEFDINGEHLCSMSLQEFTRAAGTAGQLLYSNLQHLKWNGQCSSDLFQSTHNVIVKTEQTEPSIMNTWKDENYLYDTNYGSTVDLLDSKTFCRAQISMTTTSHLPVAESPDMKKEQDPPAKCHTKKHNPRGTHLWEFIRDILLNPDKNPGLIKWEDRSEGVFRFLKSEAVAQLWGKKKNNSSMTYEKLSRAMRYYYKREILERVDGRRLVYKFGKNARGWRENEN", "method_in_brief": "as §1"}, "ELK3": {"biological_target": "T7, ELK3 (Homo sapiens, UniProt P41970 1-407)", "T7 sequence": "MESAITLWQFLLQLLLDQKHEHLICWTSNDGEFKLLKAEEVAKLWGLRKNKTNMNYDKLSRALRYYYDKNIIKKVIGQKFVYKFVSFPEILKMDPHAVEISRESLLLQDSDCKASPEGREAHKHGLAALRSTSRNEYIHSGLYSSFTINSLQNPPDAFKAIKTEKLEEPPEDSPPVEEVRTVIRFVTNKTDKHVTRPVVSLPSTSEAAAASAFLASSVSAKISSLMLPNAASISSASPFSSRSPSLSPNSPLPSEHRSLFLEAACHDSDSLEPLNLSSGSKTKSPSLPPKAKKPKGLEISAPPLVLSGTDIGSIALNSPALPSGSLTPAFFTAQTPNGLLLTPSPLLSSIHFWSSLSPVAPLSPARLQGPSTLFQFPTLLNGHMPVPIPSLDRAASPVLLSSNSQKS", "method_in_brief": "as §1"}, "FEV": {"biological_target": "T8, FEV (Homo sapiens, UniProt Q99581 1-238)", "T8 sequence": "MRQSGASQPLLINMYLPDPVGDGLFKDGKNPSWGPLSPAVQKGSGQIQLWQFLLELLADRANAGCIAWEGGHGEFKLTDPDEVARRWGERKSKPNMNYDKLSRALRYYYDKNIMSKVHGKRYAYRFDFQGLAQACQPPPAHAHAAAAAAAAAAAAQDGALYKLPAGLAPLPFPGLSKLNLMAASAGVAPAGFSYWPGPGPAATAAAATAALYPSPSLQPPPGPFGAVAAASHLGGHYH", "method_in_brief": "as §1"}, "ETV3L": {"biological_target": "T9, ETV3L (Homo sapiens, UniProt Q6ZN32 1-361)", "T9 sequence": "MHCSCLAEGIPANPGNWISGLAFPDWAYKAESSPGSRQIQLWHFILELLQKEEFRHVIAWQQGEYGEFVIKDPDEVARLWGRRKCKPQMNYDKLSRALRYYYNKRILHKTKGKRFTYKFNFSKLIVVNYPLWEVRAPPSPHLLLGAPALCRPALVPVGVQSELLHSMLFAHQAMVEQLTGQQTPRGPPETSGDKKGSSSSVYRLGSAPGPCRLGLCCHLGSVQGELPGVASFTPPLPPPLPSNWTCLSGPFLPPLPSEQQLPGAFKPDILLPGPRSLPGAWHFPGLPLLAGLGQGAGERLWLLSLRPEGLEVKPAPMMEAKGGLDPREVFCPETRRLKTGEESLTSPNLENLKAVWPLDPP", "method_in_brief": "as §1"}, "ETS2": {"biological_target": "T10, ETS2 (Homo sapiens, UniProt P15036 1-469)", "T10 sequence": "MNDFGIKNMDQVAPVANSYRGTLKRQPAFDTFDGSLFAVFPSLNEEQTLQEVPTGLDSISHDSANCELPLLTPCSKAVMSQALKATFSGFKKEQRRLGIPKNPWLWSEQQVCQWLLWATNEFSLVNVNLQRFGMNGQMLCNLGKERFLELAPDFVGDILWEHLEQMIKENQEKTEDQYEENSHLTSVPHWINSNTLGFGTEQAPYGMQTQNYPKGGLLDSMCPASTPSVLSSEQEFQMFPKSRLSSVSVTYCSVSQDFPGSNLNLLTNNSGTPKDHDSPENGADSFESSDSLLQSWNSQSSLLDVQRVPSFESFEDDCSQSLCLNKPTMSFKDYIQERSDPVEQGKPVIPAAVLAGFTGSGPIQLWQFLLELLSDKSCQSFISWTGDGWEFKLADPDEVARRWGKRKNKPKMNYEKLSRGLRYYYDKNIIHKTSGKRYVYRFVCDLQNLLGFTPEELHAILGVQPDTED", "method_in_brief": "as §1"}, "ELF5": {"biological_target": "T11, ELF5 (Homo sapiens, UniProt Q9UKW6-2 1-255)", "T11 sequence": "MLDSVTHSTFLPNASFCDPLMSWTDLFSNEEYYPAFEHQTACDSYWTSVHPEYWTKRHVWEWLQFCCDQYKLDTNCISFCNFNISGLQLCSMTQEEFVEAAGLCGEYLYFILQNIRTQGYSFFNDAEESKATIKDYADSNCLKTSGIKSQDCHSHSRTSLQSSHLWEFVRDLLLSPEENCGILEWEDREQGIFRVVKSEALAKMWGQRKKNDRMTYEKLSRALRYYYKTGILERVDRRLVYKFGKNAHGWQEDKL", "method_in_brief": "as §1"}, "ETV3": {"biological_target": "T12, ETV3 (Homo sapiens, UniProt P41162-2 1-143)", "T12 sequence": "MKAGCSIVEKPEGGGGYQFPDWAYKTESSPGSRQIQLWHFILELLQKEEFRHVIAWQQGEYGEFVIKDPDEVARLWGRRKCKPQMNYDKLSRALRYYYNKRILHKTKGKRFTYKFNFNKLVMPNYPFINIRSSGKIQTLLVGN", "method_in_brief": "as §1"}},
  "data": [
    {"sequence": "CGTTGG", "values": [
      {"measurement": "binding signal", "setting": "FLI1", "result": "1.08 fold enrichment (6-mer frequency, TF over GST control)"},
      {"measurement": "binding signal", "setting": "ETV1", "result": "1.01 fold enrichment (6-mer frequency, TF over GST control)"},
      {"measurement": "binding signal", "setting": "ERF", "result": "1.07 fold enrichment (6-mer frequency, TF over GST control)"},
      {"measurement": "binding signal", "setting": "ETV7", "result": "1.07 fold enrichment (6-mer frequency, TF over GST control)"}
    ]},
    {"sequence": "CGCACA", "values": [
      {"measurement": "binding signal", "setting": "FLI1", "result": "1.01 fold enrichment (6-mer frequency, TF over GST control)"},
      {"measurement": "binding signal", "setting": "ELK1", "result": "1.08 fold enrichment (6-mer frequency, TF over GST control)"},
      {"measurement": "binding signal", "setting": "ERG", "result": "1.02 fold enrichment (6-mer frequency, TF over GST control)"},
      {"measurement": "binding signal", "setting": "ELF1", "result": "1.05 fold enrichment (6-mer frequency, TF over GST control)"},
      {"measurement": "binding signal", "setting": "EHF", "result": "1.03 fold enrichment (6-mer frequency, TF over GST control)"},
      {"measurement": "binding signal", "setting": "ELK3", "result": "1.02 fold enrichment (6-mer frequency, TF over GST control)"},
      {"measurement": "binding signal", "setting": "FEV", "result": "1.02 fold enrichment (6-mer frequency, TF over GST control)"},
      {"measurement": "binding signal", "setting": "ETV1", "result": "1.01 fold enrichment (6-mer frequency, TF over GST control)"},
      {"measurement": "binding signal", "setting": "ERF", "result": "1.07 fold enrichment (6-mer frequency, TF over GST control)"},
      {"measurement": "binding signal", "setting": "ETV3L", "result": "1.04 fold enrichment (6-mer frequency, TF over GST control)"},
      {"measurement": "binding signal", "setting": "ETS2", "result": "1.04 fold enrichment (6-mer frequency, TF over GST control)"},
      {"measurement": "binding signal", "setting": "ELF5", "result": "1.04 fold enrichment (6-mer frequency, TF over GST control)"},
      {"measurement": "binding signal", "setting": "ETV3", "result": "1.03 fold enrichment (6-mer frequency, TF over GST control)"}
    ]}
  ]
}
